HT1080 IDH1KD tx: kills HT-1080 cells with IDH1 knockdown | HT-1080 IDH1 knockdown viability, ATP luminescence, 48 h | actives 2% (n = 360,000) | AID 686971 | Potency, µM (titrated, usually from 46.1 µM), inactives show at the highest dose activity, negative = toxicity, most hits filed as cytotoxic;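 also: 0% = DMSO wells and -100% = cell-free medium wells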
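Assay cells: HT-1080 with IDH1 knockdown, 750 per well, RPMI/5% FBS. Exposure: 48 h at 37 °C following 2 h pre-incubation. Read: CellTiter-Glo luminescence; fitted concentration-response, curve class assigned.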
HepG2 tox: kills HepG2 cells in TGF-b inhibitor counter-screen | HepG2 CAGA-GFP viability, ATP luminescence, 18 h | Potency, µM (series often up to 46.1 µM), without a hit: at the top dose activity change, negative = cytotoxicity, hits mostly cytotoxic | actives 0.76% (n = 410,000)
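HepG2 CAGA-GFP cells (1000/well, DMEM with 1% FBS) received compound, then TGF-beta at 500 pg/mL final, and were incubated 18 hours at 37 degrees C. Viability was read by CellTiter-Glo luminescence. Media-only wells were set as complete cell-killing and DMSO as no toxicity.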
TDP1 cell CPT: growth inhibition of DT40 Tdp1-/-;hTDP1 cells with camptothecin (screen for TDP1 inhibitors); Potency, µM (highest dose often 46.2 µM), without a hit: top-dose activity change, negative = growth inhibition, usual class: inhibitors; chicken DT40 Tdp1-/-;hTDP1 cells + 20 nM CPT, ATP luminescence, 48 h; actives 12% (n = 420,000); also: % is scaled to controls: 0 for no effect and ±100 for the full control effect; nearly all actives have a fitted effect of over 55% in size
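Chicken DT40 Tdp1-/- cells stably complemented with human TDP1 were seeded at 400 cells/well in medium containing 20 nM camptothecin, exposed to pin-transferred compounds, and grown at 37 °C for at least 48 hr. Viability was read as ATP luminescence.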
TDP1 cell noCPT: qHTS for Inhibitors of human tyrosyl-DNA phosphodiesterase 1 (TDP1): qHTS in cells in absence of CPT; DT40 Tdp1-/- hTDP1 cells, no CPT, ATP luminescence, 48 h; Potency, µM (titrated, usually from 46.2 µM), without a hit: at the highest dose activity change, negative = growth inhibition, most hits filed as inhibitors; actives 15% (n = 420,000); AID 686978, 2013; also: % is scaled to controls: 0 for no effect and ±100 for the full control effect; nearly all actives have a fitted effect of over 55% in size
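Chicken DT40 Tdp1-/- cells stably complemented with human TDP1 were seeded at 400 cells/well with DMSO in place of 20 nM camptothecin. After compound pinning, cells grew at least 48 hr at 37 °C; viability read by CellTiter-Glo luminescence.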
HT1080-NT tox: kills 2HG-producing HT-1080-NT fibrosarcoma cells; HT-1080-NT fibrosarcoma viability, CellTiter-Glo ATP luminescence, 48 h; Potency, µM (highest dose often 46.1 µM), for the others: top-dose activity, negative = less viability, actives largely listed as cytotoxic; actives 1.6% (n = 360,000); AID 686970;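 also: NT is the 2HG producing partner of a matched IDH1 knockdown line; 0% = DMSO-treated cells and -100% = media-only wells without cells; nearly all actives have a fitted effect of over 55% in size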
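Read-out is CellTiter-Glo luminescence after 10 minutes at room temperature, following 48 hours' compound treatment of HT-1080-NT cells (750 cells/well, RPMI, 5% FBS, 37 degrees C).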
TGFb inhibitor: blocks TGF-b signaling | AID 588855 | actives 1.2% (n = 410,000) | Potency, µM (series often up to 46.1 µM), for inactives: at the highest dose activity, negative = inhibition, hits mostly inhibitors | HepG2 CAGA-GFP TGF-b/SMAD3 reporter, GFP fluorescence, 18 h; TGF-beta stimulated, 500 pg/mL final; also: % is scaled to controls: 0 for no effect and ±100 for the full control effect; nearly all actives have a fitted effect of over 65% in size
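HEPG2 CAGA-GFP, 1000 cells/well; 2 h settle, 37 C; cpd via pin tool; TGF-b 500 pg/mL final; 18 h, 37 C; GFP imaging ex488/em500-530; %Activity normalised to -TGF-b and +DMSO controls; CRC fit, curve class.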
* marks the source's active call; other numbers are inactive results. In the library only some 17% were active in any assay of this set; here they are far more common. Calls follow the shape of the dose curve; as a rule, active = well fitted curve in the direction sought with a large enough effect; inconclusive = small, poorly fitted or top-dose-only effect, or another doubt; inactive = no such curve, though single readings can be large; an effect the other way counts as inactive or inconclusive. Potency is read from the fitted curve at half-maximal effect.

Results for COc1cc2c(c(OC)c1OC)-c1c(cc3c(c1OC)OCO3)C1OC2[C@@H](C)[C@H]1C (some centres not stated) ?
HT1080 IDH1KD tx: 5.3%; HepG2 tox: 0.1%; TDP1 cell CPT: inconclusive; TDP1 cell noCPT: inconclusive; HT1080-NT tox: 13.3%; TGFb inhibitor: 0.7%

Results for CNC(=O)C(=O)NCC1OCCN1S(=O)(=O)c1ccc2c(c1)OCCO2 (configuration not stated) ?
HT1080 IDH1KD tx: 0.0%; HepG2 tox: -9.5%; TDP1 cell CPT: 2.8%; TDP1 cell noCPT: 6.0%; HT1080-NT tox: 7.4%; TGFb inhibitor: 4.7%

What do the screens show for `CCOC(=O)C1CCCN(C(=O)CN2C(=O)/C(=C/c3ccc(OC)cc3)Oc3ccccc32)C1` (configuration not stated)?
HT1080 IDH1KD tx: -5.4%; HepG2 tox: -2.6%; TDP1 cell CPT: inconclusive; TDP1 cell noCPT: 13µM*; HT1080-NT tox: -11.6%; TGFb inhibitor: 3.8%

Results for O=[N+]([O-])c1cc([N+](=O)[O-])c2nonc2c1Nc1ccccc1O ?
HT1080 IDH1KD tx: -25.6%; HepG2 tox: -23.9%; TDP1 cell CPT: inconclusive; TDP1 cell noCPT: inconclusive; HT1080-NT tox: -17.7%; TGFb inhibitor: -17.5%

Results for CCC(NC(=O)CN1CCN(C(=O)c2cccs2)CC1)c1ccc(C)cc1 (configuration not stated) ?
HT1080 IDH1KD tx: 5.6%; HepG2 tox: 6.3%; TDP1 cell CPT: -23.8%; TDP1 cell noCPT: 1.2%; HT1080-NT tox: 0.8%; TGFb inhibitor: 4.7%

What do the screens show for `CC1Nc2ncnc(N3CCOCC3)c2N(Cc2ccc(Cl)cc2)C1=O` (configuration not stated)?
HT1080 IDH1KD tx: 0.4%; HepG2 tox: 5.4%; TDP1 cell CPT: -22.9%; TDP1 cell noCPT: inconclusive; HT1080-NT tox: -7.6%; TGFb inhibitor: inconclusive

Results for CCCCOc1ccccc1NC(=O)CC1Sc2ccccc2NC1=O (configuration not stated) ?
HepG2 tox: -16.7%; TDP1 cell CPT: 20.6µM*; TDP1 cell noCPT: inconclusive; TGFb inhibitor: -4.3%

Results for Cc1cc(C)c2oc(-c3cccc(NC(=O)COc4ccc(Cl)cc4C)c3C)nc2c1 ?
HepG2 tox: 3.8%; TDP1 cell CPT: 5.01µM*; TDP1 cell noCPT: -0.9%; TGFb inhibitor: -3.7%

Results for COc1ccccc1N1CCN(C2CCCN(C(=O)CCc3c(C)noc3C)C2)CC1 (configuration not stated) ?
HT1080 IDH1KD tx: -0.6%; HepG2 tox: -16.0%; TDP1 cell CPT: -8.6%; TDP1 cell noCPT: -3.5%; HT1080-NT tox: 0.0%; TGFb inhibitor: -13.6%

Results for COc1ccc(C)cc1NC(=O)CCCN1C(=O)CN(C)C1=O ?
HT1080 IDH1KD tx: 8.2%; HepG2 tox: -1.7%; TDP1 cell CPT: 0.6%; TDP1 cell noCPT: -7.1%; HT1080-NT tox: 9.2%; TGFb inhibitor: -1.3%

How did CCN(C(=S)NC(=O)c1ccccc1Br)C1CCCCC1 do in these assays?
HT1080 IDH1KD tx: 3.3%; HepG2 tox: -8.4%; TDP1 cell CPT: 16.4µM*; TDP1 cell noCPT: inconclusive; HT1080-NT tox: 7.1%; TGFb inhibitor: -21.6%

What do the screens show for `COc1ccc(C(=O)/C=C/c2ccc(N3CCCCC3)c([N+](=O)[O-])c2)c(OC)c1`?
HT1080 IDH1KD tx: inconclusive; HepG2 tox: -66.7%; TDP1 cell CPT: inconclusive; TDP1 cell noCPT: 20.6µM*; HT1080-NT tox: -21.3%; TGFb inhibitor: 0.0%

How did Cc1ccccc1CNC(=O)C1CCN(c2nnc(C)c3c(C)n(-c4ccccc4)nc23)CC1 do in these assays?
HepG2 tox: 2.1%; TDP1 cell CPT: inconclusive; TDP1 cell noCPT: inconclusive; TGFb inhibitor: 0.0%

How did CC(=O)Nc1ccc(-c2ccnc3c2CC(C(=O)NCCc2ccccc2)O3)cc1 (configuration not stated) do in these assays?
HT1080 IDH1KD tx: 0.0%; HepG2 tox: -5.4%; TDP1 cell CPT: inconclusive; TDP1 cell noCPT: inconclusive; HT1080-NT tox: -14.5%; TGFb inhibitor: 1.2%

What do the screens show for `COc1ccccc1N1C(=O)c2ccc(C(=O)Nc3nccs3)cc2C1=O`?
HT1080 IDH1KD tx: -4.3%; HepG2 tox: 0.5%; TDP1 cell CPT: 21.1%; TDP1 cell noCPT: -11.4%; HT1080-NT tox: 15.3%; TGFb inhibitor: 8.2%

What do the screens show for `O=S(=O)(Nc1nccs1)c1ccc(F)cc1`?
HT1080 IDH1KD tx: -2.5%; HepG2 tox: -7.7%; TDP1 cell CPT: 1.7%; TDP1 cell noCPT: -1.2%; HT1080-NT tox: 0.4%; TGFb inhibitor: -3.2%

Results for CC(C)C[C@H](NC(=O)c1[nH]cnc1C(=O)N[C@@H](Cc1ccccc1)C(=O)OCc1ccccc1)C(=O)OCc1ccccc1 ?
HT1080 IDH1KD tx: -7.6%; HepG2 tox: -29.5%; TDP1 cell CPT: inconclusive; TDP1 cell noCPT: inconclusive; HT1080-NT tox: 9.1%; TGFb inhibitor: -24.7%

Results for COc1cc(-c2nc(Cn3nnc(C(=O)Nc4ccc(C)cc4C)c3C)c(C)o2)cc(OC)c1OC ?
HepG2 tox: -6.5%; TDP1 cell CPT: inconclusive; TDP1 cell noCPT: 20.6µM*; TGFb inhibitor: 11.7%

What do the screens show for `COc1ccc(S(=O)(=O)Cc2ccccc2)cc1N`?
HT1080 IDH1KD tx: inconclusive; HepG2 tox: 5.4%; TDP1 cell CPT: 9.2µM*; TDP1 cell noCPT: inconclusive; HT1080-NT tox: -10.3%; TGFb inhibitor: 11.4%

Results for CCc1ccc(NCc2cc3cc(OC)c(OC)cc3n(CC(=O)Nc3cc(C)ccc3C)c2=O)cc1 ?
HepG2 tox: -29.5%; TGFb inhibitor: -2.9%

How did O=C(O)c1ccc(CS(=O)(=O)c2ccc(Br)cc2)cc1 do in these assays?
HT1080 IDH1KD tx: 3.2%; HepG2 tox: -41.2%; TDP1 cell CPT: 7.2%; TDP1 cell noCPT: 9.5%; HT1080-NT tox: 0.3%; TGFb inhibitor: -6.2%

Results for CC(C)(C)c1ccc(NC(=O)c2c(F)cccc2Cl)cc1 ?
HT1080 IDH1KD tx: -10.9%; HepG2 tox: -42.2%; TDP1 cell CPT: 10.3µM*; TDP1 cell noCPT: 3.26µM*; HT1080-NT tox: -12.3%; TGFb inhibitor: 0.0%
